# Key:
# Assay in all cases: PBM binding z-score (relative to random genomic background probes); higher = stronger binding; sequences stand for … in GC…GCGATTGACAGCGTAGAATGAAGG
# [1] = tested on: FXR:RXRa (NR concentration 270 nM, RXRa partner concentration 90 nM)
# How it was run: (§1)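 Each nuclear receptor dimer, without ligand, was incubated for 1 h on custom Agilent 4×180K protein-binding microarrays. Binding was detected with antibodies against each partner (one per run), and scanned fluorescence was regression-normalized. The binding z-scores are referenced to random human genomic background probes.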
# [2] = tested on: LXRa:RXRa (NR concentration 270 nM, RXRa partner concentration 90 nM)
# How it was run: as §1
# [3] = tested on: LXRa homodimer (NR concentration 270 nM)
# How it was run: as §1
# [4] = tested on: LXRb:RXRa (NR concentration 270 nM, RXRa partner concentration 90 nM)
# How it was run: as §1
# [5] = tested on: LXRb homodimer (NR concentration 270 nM)
# How it was run: as §1
# [6] = tested on: PPARa:RXRa (NR concentration 270 nM, RXRa partner concentration 90 nM)
# How it was run: as §1
# [7] = tested on: PPARg:RXRa (NR concentration 180 nM, RXRa partner concentration 90 nM)
# How it was run: as §1
# [8] = tested on: PPARg:RXRa 270nM:90nM, anti-RXR (NR concentration 270 nM, RXRa partner concentration 90 nM)
# How it was run: as §1
# [9] = tested on: PPARg:RXRa 30nM:10nM, anti-RXR (NR concentration 30 nM, RXRa partner concentration 10 nM)
# How it was run: as §1
# [10] = tested on: PPARg:RXRa 90nM:30nM, anti-RXR (NR concentration 90 nM, RXRa partner concentration 30 nM)
# How it was run: as §1
# [11] = tested on: PPARg:RXRa DBDmut IVT, anti-RXR (DBD mutation: RXRa K156A/R161A, NR concentration 270 nM, RXRa partner concentration 90 nM)
# How it was run: as §1
# [12] = tested on: PPARg:RXRa IVT, anti-PPARg (NR concentration 270 nM, RXRa partner concentration 90 nM)
# How it was run: as §1
# [13] = tested on: PPARg DBDmut:RXRa IVT, anti-PPARg (DBD mutation: PPARg1 K132A/R137A, NR concentration 270 nM, RXRa partner concentration 90 nM)
# How it was run: as §1
# [14] = tested on: PPARg DBDmut IVT, anti-PPARg (DBD mutation: PPARg1 K132A/R137A, NR concentration 270 nM)
# How it was run: as §1
# [15] = tested on: PPARg homodimer (NR concentration 180 nM)
# How it was run: as §1
# [16] = tested on: PXR:RXRa (NR concentration 270 nM, RXRa partner concentration 90 nM)
# How it was run: as §1
# [17] = tested on: PXR homodimer (NR concentration 270 nM)
# How it was run: as §1
# [18] = tested on: RARa:RXR (NR concentration 270 nM, RXRa partner concentration 90 nM)
# How it was run: as §1
# [19] = tested on: RARa homodimer (NR concentration 270 nM)
# How it was run: as §1
# [20] = tested on: RARb:RXRa (NR concentration 270 nM, RXRa partner concentration 90 nM)
# How it was run: as §1
Sequence,PBM binding z-score [1],PBM binding z-score [2],PBM binding z-score [3],PBM binding z-score [4],PBM binding z-score [5],PBM binding z-score [6],PBM binding z-score [7],PBM binding z-score [8],PBM binding z-score [9],PBM binding z-score [10],PBM binding z-score [11],PBM binding z-score [12],PBM binding z-score [13],PBM binding z-score [14],PBM binding z-score [15],PBM binding z-score [16],PBM binding z-score [17],PBM binding z-score [18],PBM binding z-score [19],PBM binding z-score [20]
AGAACGAGGGCACTGAGTTGATAGCACGGGTGGC,0.0718,-0.082,-0.301,-0.236,-0.887,1.52,1.5,1.04,0.0133,0.347,3.56,2.9,0.453,0.196,0.00559,1.21,4.15,0.453,-0.261,2.09
CCTACTGGGCCATCAGGTCATTGAAATCAACGTT,1.33,1.07,1.03,1.45,-0.244,2.74,2.67,3.66,1.23,2.99,4.17,4.91,-0.467,-0.409,0.78,1.25,0.298,1.68,0.289,2.04
CGTAGTTGGTCAAGGTCACACACGCTATAGGTAC,4.12,3.72,1.39,3.6,0.592,4.13,3.4,3.54,1.47,2.64,1.92,3.93,0.825,0.313,2.32,4.02,1.11,4.18,1.01,4.18
TCTATAAGTTGAAGGGCAACCGACGAGTCCGTTT,0.654,0.764,-0.0358,0.57,0.00788,1.27,0.844,2.82,3.72,3.29,2.03,0.839,0.713,0.947,0.68,0.812,0.652,0.558,0.192,1.93
CCGACTGGGACAAAGGTTACCATACTCAGTACGA,0.993,1.51,0.114,1.8,-0.631,4.69,9.69,8.78,8.13,10.5,3.26,5.21,0.234,0.111,1.47,1.51,-0.265,2.39,0.207,2.03
GCATATAGGTGATACAAGGTGAAAGTCCGATTGT,1.98,0.421,-0.185,0.234,-0.213,2.26,1.73,2.17,0.808,1.33,5.22,4.28,0.633,0.787,0.568,0.71,-0.00117,1.11,0.474,0.893
GCAGGCAGGTGAAACGCAGGTAACTCAGGGTGGC,0.782,0.881,-0.513,-0.67,-0.423,0.341,0.206,-0.46,-0.909,-0.6,1.12,0.912,-1,-1.1,-0.662,-0.0371,-1.2,0.429,-0.796,0.562
CGAACTAGGTCATTGACACGACAGTGAATAGTAA,5.16,3.65,0.689,2.48,0.158,4.67,7.57,6.21,3.95,5.54,7.93,8.44,3.78,3.06,2.25,1.33,0.767,2.2,0.177,3.52
GCTTGTAGATCAAGGTTAAGTAAGACTAAGCTAA,0.31,0.866,-0.213,0.847,-0.28,1.8,1.15,2.27,0.377,1.78,1.5,1.73,-0.282,0.512,-0.0519,0.746,-0.237,0.964,-0.148,0.875
ACTATTAGTTCAGACGAGGGCAACCGATAGGTTG,1.07,1.31,0.305,0.453,0.271,0.817,0.621,0.191,-0.0108,0.00845,0.264,0.891,0.625,0.802,0.783,3.92,2.04,0.878,0.72,2.1
GTACCAAGGTGAATAGGTCCTTGATGAGTAGGCG,0.104,0.0189,-0.541,-0.255,-0.745,1.27,0.918,0.908,0.0599,0.237,1.68,1.9,-0.22,-0.0495,0.461,-0.118,-0.138,0.337,0.144,1.23
CGTCCAAGATCAAAGGTCAGTGAAGAGATGACGG,3.66,3.73,1.53,3.21,0.413,4.84,5.29,5.82,3.81,5.56,0.235,2.39,0.493,-0.0647,3.36,3.67,0.13,5.06,1.29,4.37
TCTAGAAGGCCAGAGGGTCACTCAAGAGGTACGG,1.32,1.11,-0.432,1.28,-0.671,2.5,1.33,2.98,3.24,3.02,1.75,0.693,-0.301,0.186,1.22,1.64,0.0475,2.54,0.19,2.68
CGTCCATGGTCAAGGTCAGTGAAAGAGACTCGAA,1.92,1.67,0.03,1.6,-0.273,2.38,1.13,1.68,0.0317,0.977,0.484,1.54,-0.688,-0.778,1.17,1.78,0.42,2.23,0.236,3.59
CGAACTAGGTCAGAACAGGACAGTCAAGGATGAT,1.77,1.06,0.173,0.627,-0.362,3.31,5.24,4.41,1.74,3.31,7.24,7.46,1.4,0.732,0.7,1.08,0.108,1.05,0.263,3.08
AGTCAAAGTTCAGGACGAGGTAACTTAAAGCACG,4.45,3.83,1.38,2.1,0.364,3.59,4.72,4.85,2.02,3.7,-0.0506,2.05,0.457,0.0759,1.75,3.24,1.4,2.84,1.02,4.25
TCATATAGGTAAAAGGTGATAGTCGGTGTGGTAA,1.41,1.28,0.217,1.35,0.351,4.6,8.06,7.95,8.2,8.56,5.2,4.18,1.26,1.38,1.66,0.875,0.988,1.84,1.85,1.17
CCGACTGGGGCATAAGCTTACCATAAGCCAGCCC,-0.673,-0.689,-0.589,-0.747,-1.15,-0.16,0.765,1.04,-0.348,0.228,2.59,1.57,-1.09,-1.16,-0.394,-0.775,-0.649,-0.694,-0.632,-0.11
AGAATGAGGTTATACGTAGATCACGGAAGAAAGT,2.18,2.11,0.266,1.61,-0.128,3.03,1.91,2.03,0.729,1.42,4.13,2.15,1.62,1.21,0.376,1.19,0.48,1.72,0.335,1.53
ATAGCAAGGTGATCGTGAGGTCGTTGATACTAAC,1.34,0.986,0.104,0.673,-0.808,1.47,0.359,0.22,0.0107,-0.0753,0.118,0.727,0.619,0.253,0.565,2.62,0.543,1.98,-0.0537,1.16
ATATGTAGGTTAGCTGGGGTCATTCTGACTAGGC,4.61,5.75,3.4,4.86,1.32,5.07,5.36,5.24,2.82,4.48,7.04,6.37,3.34,2.13,2.71,6.41,3.72,5.57,1.37,2.88
AGAACGAGGGCACGCTGAGTTTATAGCAGAGTAG,0.87,1.08,-0.437,0.283,-1.07,2.21,2.19,1.98,0.505,1.43,4.28,3.85,1.13,0.317,0.761,3.96,2.87,1.28,-0.418,2.63
CTCGTAAGGTCGGTTGAGGTGAGTATACGGATAA,2.14,1.03,-0.261,0.701,-0.404,1.46,0.0124,0.578,-0.175,0.326,0.0738,0.679,-0.123,0.104,0.333,2.72,0.279,1.82,-0.0631,2.29
CCTCGGAGGACAACAGGAGGCCAGAGCTGCCAGA,-0.418,-0.512,-0.358,-1.07,-0.956,-0.509,0.0998,-0.942,-0.765,-0.807,-0.393,-0.707,-0.633,-1.31,-0.602,-0.549,-0.283,-0.45,-0.398,1.07
TAGCCTAGGTCATTCAGTGGCCAGTATAGAAAGC,4.21,3.55,0.592,2.39,0.554,3.44,1.95,2.24,0.522,1.51,1.37,2.7,0.204,-0.521,1.28,1.66,-0.355,2.22,-0.566,3.65
ATCTCTAGGTAAGACTCGGTTCAGTGAAGAACGC,0.472,0.583,0.614,0.263,1.07,-0.0579,-0.0197,0.126,0.0672,0.278,2.07,1.14,0.784,0.701,0.702,0.669,1.18,0.0867,1.5,0.192

# Source: the supplement of paper PMC6555819
